Measured values reported in PubChem BioAssay (EPA / NIEHS).
The source made the active and inactive calls. Rule for the calls: active = hit-call score of the fitted dose curve at least 0.9, where 1 is the maximum; inactive = score below 0.9.

read-out: Matrix Metallopeptidase 9 (MMP9), MMP9 (gene 4318); experiment: BSK_KF3CT_MMP9: BioMAP Diversity Plus: KF3CT Assay for Matrix Metallopeptidase 9 (MMP9) Biomarker Activity (AID 2283074); conditions: primary human keratinocytes with fibroblasts; actives raise or lower the signal
Experimental: BSK_KF3CT is a cell-based, multiplexed-readout assay that uses keratinocytes and foreskin fibroblasts, a human skin primary cell co-culture, with measurements taken at 24 hours after chemical dosing in a 96-well plate.BSK_KF3CT_MMP9 is an assay component measured in the BSK_KF3CT assay. It measures MMP-9 antibody related to regulation of gene expression using ELISA technology.Data from the assay component BSK_KF3CT_MMP9 was analyzed into 1 assay endpoint. This assay endpoint, BSK_KF3CT_MMP9, was analyzed with bidirectional fitting relative to DMSO as the negative control and baseline of activity. Using a type of binding reporter, gain or loss-of-signal activity can be used to understand changes in the signaling as they relate to the gene MMP9. Furthermore, this assay endpoint can be referred to as a primary readout, because this assay has produced multiple assay endpoints where this one serves a signaling function. To generalize the intended target to other relatable targets, this assay endpoint is annotated to the protease intended target family, where the subfamily is matrix metalloproteinase.
The levels of cell surface (or secreted, indicated by the prefix "s") biomarker endpoints were measured by ELISA. Overt cytotoxicity to cells in confluent adherent cultures (all systems other than the BT system) was assessed by measuring total protein levels using sulforhodamine B (SRB) staining in parallel cultures at the time of biomarker measurements, indicated as SRB endpoints. For proliferation assays for adherent cell types, individual cell types are cultured at sub-confluence and relative cell numbers quantified by SRB staining at time points optimized for each system (48 h: 3C and CASM3C systems; 72 h: BT and HDF3CGF systems; 96 h: SAg system). SRB was performed by staining cells with 0.1% SRB after fixation with 10% TCA and reading wells at 560 nm.Viability and proliferation of PBMC (T cells) was quantified by Alamar Blue reduction for the SAg and BT systems. For PBMC viability (referred to as PBMC Cytotoxicity within the assay endpoint names), cells were plated (75,000/well in a 96-well plate) and then chemical samples added for 1 h before addition of activators, SEB and TSST-1 (20 ng/mL final concentration each). Cells were incubated for 90 h. Then, Alamar Blue (20 uL/well) (Invitrogen, Cat DAL1100) was added for 6 h, and the plates were read with a fluorescence microplate reader at 546/580 nm (excitation/emission). For PBMC proliferation, cells were plated and activated as above but incubated for only 16 h prior to addition of Alamar Blue. Plates were read after 6 h.

| Structure (SMILES) | outcome | AC50 |
| --- | --- | --- |
| CCOP(=S)(OCC)Oc1nc(Cl)n(C(C)C)n1 | inactive | – |
| CCOc1nc(C(Cl)(Cl)Cl)ns1 | inactive | – |
| CCNP(=S)(OC)O/C(C)=C/C(=O)OC(C)C (stereo not given) | inactive | – |
| CCOc1cc(C(C)(C)C)ccc1C1COC(c2c(F)cccc2F)=N1 (stereo not given) | – | 14.8 µM (active) |
| CC(C)N1C(=O)c2ccccc2NS1(=O)=O | inactive | – |
| COc1ccc(-c2ccccc2)cc1NNC(=O)OC(C)C | inactive | – |
| COc1cc(OC)nc(NC(=O)NS(=O)(=O)c2ncccc2OCC(F)(F)F)n1 | inactive | – |
| COP(=O)(OC)O/C(C)=C/C(=O)N(C)C | inactive | – |
| Clc1nc(Cl)nc(Nc2ccccc2Cl)n1 | inactive | – |
| CN=C=S | inactive | – |
| O=C1C2CC=CCC2C(=O)N1SC(Cl)(Cl)Cl (stereo not given) | – | 8.54 µM (active) |
| O=C(Nc1ccccc1-c1ccc(Cl)cc1)c1cccnc1Cl | inactive | – |
| COCc1cnc(C2=NC(C)(C(C)C)C(=O)N2)c(C(=O)O)c1 (stereo not given) | inactive | – |
| CCOP(=O)(OCC)Oc1nc(Cl)c(Cl)cc1Cl | – | 8.58 µM (active) |
| CCOC(=O)C(C)OC(=O)c1cc(Oc2ccc(C(F)(F)F)cc2Cl)ccc1[N+](=O)[O-] (stereo not given) | – | 5.83 µM (active) |
| CCOc1nc(F)cc2nc(S(=O)(=O)Nc3c(Cl)cccc3Cl)nn12 | inactive | – |
| Nc1cnn(-c2ccccc2)c(=O)c1Cl | inactive | – |
| CC(C)=CC1C(C(=O)OCc2coc(Cc3ccccc3)c2)C1(C)C (stereo not given) | inactive | – |
| COC(=O)NS(=O)(=O)c1ccc(N)cc1 | inactive | – |
| Cn1c(-c2ccccc2)cc(-c2ccccc2)[n+]1C | inactive | – |

| Structure (SMILES) | outcome | AC50 |
| --- | --- | --- |
| CC1(C)C(C=C(Cl)Cl)C1C(=O)OC(C#N)c1cccc(Oc2ccccc2)c1 (stereo not given) | inactive | – |
| CCN(CC)c1nc(C)cc(OP(=S)(OC)OC)n1 | inactive | – |
| COc1cc(Cl)c(OC)cc1Cl | inactive | – |
| Cc1nc(N(C)C)nc(OC(=O)N(C)C)c1C | inactive | – |
| O=c1n(Cl)c(=O)n(Cl)c(=O)n1Cl | inactive | – |
| CCSC(=O)N1CCCCCC1 | inactive | – |
| CSC(=O)c1c(C(F)F)nc(C(F)(F)F)c(C(=O)SC)c1CC(C)C | inactive | – |
| CC(C)Oc1cccc(NC(=O)c2ccccc2C(F)(F)F)c1 | inactive | – |
| Cc1cnc(C2=NC(C)(C(C)C)C(=O)N2)c(C(=O)O)c1 (stereo not given) | inactive | – |
| CS(=O)(=O)c1ccc(C(=O)C2C(=O)CCCC2=O)c([N+](=O)[O-])c1 | inactive | – |
| Clc1cccc(C(Cl)(Cl)Cl)n1 | inactive | – |
| CNC(=O)N(C)c1nnc(C(C)(C)C)s1 | inactive | – |
| COC(=O)N(C(=O)N1CO[C@@]2(C(=O)OC)Cc3cc(Cl)ccc3C2=N1)c1ccc(OC(F)(F)F)cc1 | – | 3.16 µM (active) |
| Nc1c(Cl)c(Cl)nc(C(=O)O)c1Cl | inactive | – |
| COCC(=O)N(c1c(C)cccc1C)C(C)C(=O)OC (stereo not given) | inactive | – |
| Cc1ccc(N=CN(C)C=Nc2ccc(C)cc2C)c(C)c1 | – | 31.3 µM (active) |
| CC1(C)CCC(=Cc2ccc(Cl)cc2)C1(O)Cn1cncn1 (stereo not given) | inactive | – |
| C=C(C)CN(CC)c1c([N+](=O)[O-])cc(C(F)(F)F)cc1[N+](=O)[O-] | inactive | – |
| N#CN=C1SCCN1Cc1ccc(Cl)nc1 | inactive | – |
| CCN(CC)C(=O)C(C)Oc1cccc2ccccc12 (stereo not given) | inactive | – |
